According to PubChem BioAssay AID652067 (The Scripps Research Institute Molecular Screening Center, 2013):
Hit rate of the full screen: of about 370,000 compounds, about 5,400 (1.5%) were called active.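 Rule for the calls: active = activation above the mean of all tested compounds plus 3 SD (cut at about 5.5% in these data); inactive = the rest.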 The full list was thinned out, with actives kept by preference.

What follows are compounds tested on DAF-12 nuclear receptor (Haemonchus contortus) (assay: hcDAF-12 driven luciferase reporter activation – cell-based, luminescence, HEK293, lit1-tk-luc reporter, primary screen (AID 652067;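 note: 100% = response to 3 µM Δ7-dafachronic acid high control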)). Details: HEK293 hcDAF-12 lit1-tk-luc reporter, at 6.8 µM, hits give high values, 0% DMSO, 100% Δ7-dafachronic acid.

Structure (SMILES)	activation
Fc1ccccc1/C=N/Nc1cc(N2CCCCC2)ncn1	5.99% (active)
C=CCN1C(=O)[C@H](CC(=O)NCCCN2CCCC2=O)[C@@]2(C(=O)OCC)CCCC=C12	-0.18% (inactive)
CCN(CC)c1nc(-c2ccccc2)cc(C(F)(F)F)c1C#N	-1.43% (inactive)
Oc1ccc(Cl)cc1/C=N/c1nc2ccccc2[nH]1	5.95% (active)
CCOc1ccc(NC(=O)COC(=O)C2CCC(=O)N2)c([N+](=O)[O-])c1 (stereo not drawn)	3.85% (inactive)
CC(C)N1CCCCC(NC(=O)c2ccc3ccccc3c2)C1=O (stereo not drawn)	-0.97% (inactive)
CCOC(=O)c1ccccc1C(=O)N1CCOCCOCCOCC1	6.11% (active)
O=C(NCc1ccccc1)[C@H]1CCCN1C(=O)[C@@H]1CCCN1C(=O)c1ccc(Cl)cc1Cl	-1.62% (inactive)
COc1ccc(C(=O)C[n+]2ccc(N)c(C)c2C)cc1	-1.41% (inactive)
O=C(COc1ccccc1Cl)Nc1ccccc1C(=O)NC1CC1	0.7% (inactive)
CCOC(=O)c1cc2c(nc1NC(=S)Nc1ccccc1)CC(C)(CC)OC2 (stereo not drawn)	-0.86% (inactive)
Cn1c(SCC(=O)c2ccccc2)ncc(C(=O)Nc2ccc(F)cc2)c1=O	0.15% (inactive)
COCCCNC(=O)C[C@H]1C[C@@]2(C(=O)OC)C(=C[C@H](C(C)(C)C)O[C@@H]2C)N(Cc2ccc(Cl)cc2Cl)C1=O	0.08% (inactive)
CCSc1ccccc1C(=O)Nc1ccc2c(c1)OCO2	3.08% (inactive)
C=CCn1c(CCNC(=O)c2cccs2)n[nH]c1=S	1.16% (inactive)
CC(=O)N1CCc2cc(S(=O)(=O)NCCC(=O)N3CCCC3)ccc21	1.64% (inactive)
Cc1cccc(-n2c(O)c(C=Nc3ccccc3N)c(=O)[nH]c2=O)c1	6.08% (active)
Cc1ccc(NC(=O)c2cnc(SCC(=O)NCC3CCCO3)n(C)c2=O)cc1 (stereo not drawn)	5.83% (active)
O=[N+]([O-])c1ccc(N/N=C2/CCCCC2c2ccccn2)c([N+](=O)[O-])c1 (stereo not drawn)	0.53% (inactive)
Nc1cc(=O)c2[nH]cnc2[nH]1	-0.07% (inactive)

Structure (SMILES)	activation
CC(C)CN(CC(C)C)C(=O)CN1c2cccc3cccc(c23)S1(=O)=O	0.46% (inactive)
Cn1cnc(C(F)(F)F)c1-c1ccc([N+](=O)[O-])cc1	-1.54% (inactive)
C=C(C)C#CC(Cc1ccccc1)N(CC1CC1)/C(N)=N/C(=O)OCc1ccccc1 (stereo not drawn)	-4.1% (inactive)
COCC(C)NC(=O)c1ccc(Cl)c(Cl)c1 (stereo not drawn)	-2.09% (inactive)
C=CCN1C(=O)[C@@H](CC(=O)N2CCN(C(=O)OCC)CC2)[C@]2(C(=O)OCC)CCCCC/C=C/12	0.11% (inactive)
C=CCN1[C@H](CC(C)C)COc2cccc(N3CCCC3)c2S1(=O)=O	1.33% (inactive)
Clc1cccc(-c2nc3nc4ccccc4nc3n2Cc2ccco2)c1	7.47% (active)
COc1cccc(N(C)C(=O)[C@@H](C)[C@@H](O)c2ccc3ccccc3c2)c1	-0.46% (inactive)
Cc1[nH]c2ccccc2c1CC(=O)Nc1ccc(Nc2cccnc2)c(-c2cccc(Cl)c2)c1	1.03% (inactive)
COc1ccc(C2CC(c3ccccc3)=NN2C(=O)c2ccc(Cl)c([N+](=O)[O-])c2)cc1 (stereo not drawn)	0.35% (inactive)
O=C(NNC(=O)c1ccccc1O)c1ccccc1O	5.92% (active)
O=C1CCC(=O)N(O)CCCCCNC(=O)CCC(=O)N(O)CCCCCNC(=O)CCC(=O)N(O)CCCCCN1	0.23% (inactive)
Cc1cc(=O)[nH]c(SCC(=O)Nc2ccc(F)cc2F)n1	-0.74% (inactive)
COC(=O)c1c(NC(=O)c2ccc(S(=O)(=O)N3CCOCC3)cc2)sc2c1CCN(C(C)C)C2	2.7% (inactive)
O=C(CNC(=O)c1ccc2ccccc2c1)Nc1ncccc1O	0.18% (inactive)
Cc1ccc2cccc(OCCCOc3ccccc3CO)c2n1	-0.62% (inactive)
CCSc1ccccc1C(=O)NCc1ccc(OC)cc1	-0.9% (inactive)
O=C(CCCOc1ccccc1)Nc1cccc(C(=O)O)c1	-0.3% (inactive)
Cc1ccc(C(=O)NCC(=O)O)s1	-0.44% (inactive)
CCn1c(SCC(=O)Nc2ccc3c(c2)OCCO3)nnc1C(C)C	-0.69% (inactive)

Structure (SMILES)	activation
O=C1CCCCN1CCCC(=O)N1CCCC(Nc2ccc(F)cc2)C1 (stereo not drawn)	-0.38% (inactive)
O=C(c1cc(COc2ccc(F)cc2F)on1)N1CCOCC1	1.67% (inactive)
CC(=O)Nc1cccc(C(=O)OCC(=O)NCc2cc(C)c(O)c(C)c2)c1	1.87% (inactive)
O=C(c1cc(-c2ccc(Cl)s2)nc2ccccc12)N1CCOCC1	-1.34% (inactive)
Cc1ccccc1Nc1scc(-c2ccc(Br)cc2)[n+]1-c1ccccc1C	-0.47% (inactive)
COc1ccc(-c2cc(C(=O)NC(C(=O)O)C(C)C)c(C)o2)cc1OC (stereo not drawn)	1.96% (inactive)
Cc1ccccc1NC(=O)COC(=O)c1ccc(Sc2ncn[nH]2)c([N+](=O)[O-])c1	0.06% (inactive)
O=C(CSCc1ccccc1)N1CCc2ccccc21	6.78% (active)
O=C(Cc1ccc(Cl)cc1)NC(=S)Nc1ccccc1O	-0.62% (inactive)
COc1nc(N=C(N)N)nc2c(C)cccc12	6.14% (active)
C#CCOc1ccccc1/C=C1/C(=O)ON=C1C	6.39% (active)
COc1ccc(-c2c3c(=O)n(C)c(=O)n(C)c3cn2-c2cccc(OC)c2)cc1	7.44% (active)
O=C(Nc1ccc2c(c1)OCCO2)C1c2ccccc2OCC(=O)N1Cc1ccccn1 (stereo not drawn)	2.69% (inactive)
COc1ccc2c(CC(=O)OCC(=O)Nc3ccccc3[N+](=O)[O-])coc2c1	0.19% (inactive)
COc1cccc(-c2nc(CS(=O)(=O)CC(=O)NCCc3ccc(OC)c(OC)c3)c(C)o2)c1	-1.4% (inactive)
CC[C@@H](CCC(=O)N(c1ccccc1)c1ccccc1)C1CC1	-2.66% (inactive)
CS(=O)(=O)N(CC(=O)Nc1ccc(F)cc1F)c1cccc([N+](=O)[O-])c1	-0.66% (inactive)
c1ccc(C2=Nc3cccc4cccc(c34)N2)cc1	6.59% (active)
